According to PubChem BioAssay (EPA / NIEHS):
Active and inactive are the calls of the source. Rule for the calls: active = hit-call score of the fitted dose curve at least 0.9, where 1 is the maximum; inactive = score below 0.9.

Tests used:
[1] = ATG_GLI_CIS: Attagene CIS-FACTORIAL HepG2 Assay for human Zinc Finger Protein GLI1 (AID 2282945); settings: HepG2, Attagene cis-factorial reporter mRNA, GLI element; actives raise or lower the signal
Summary of the method: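 Transiently transfected HepG2 cells report endogenous transcription factor activity via cis-element-driven reporter units. After 24 h compound exposure, reporter mRNA was measured by RT-PCR with capillary electrophoresis; bidirectional fitting against DMSO baseline.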

[2] = biological target: Bile acid receptor (Homo sapiens) (UniProt Q96RI1); assay: ATG_IR1_CIS: Attagene CIS-FACTORIAL HepG2 Assay for human Nuclear Receptor Subfamily 1 Group H Member 4 (NR1H4), IR1 submotif (AID 2282946); settings: IR1 reporter transcription, actives raise or lower the signal
Summary of the method: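 HepG2 cells transiently transfected with multiple cis-promoter-driven reporter units to measure endogenous transcription factor activity; 24 h exposure. Reporter mRNA read by RT-PCR, FAM labelling, HpaI digestion and capillary electrophoresis. Bidirectional fit versus DMSO.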

[3] = ATG_GRE_CIS: Attagene CIS-FACTORIAL HepG2 Assay for human Glucocorticoid Response Elements (GRE) (AID 2282947); settings: HepG2 GRE cis-reporter, Attagene multiplex mRNA; actives raise or lower the signal
Summary of the method: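 Endogenous transcription factor activity is read through cis-element reporter constructs transiently transfected into HepG2 cells. After 24 h treatment, labelled RT-PCR products are resolved by capillary electrophoresis; DMSO sets baseline for bidirectional curve fitting.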

[4] = ATG_ISRE_CIS: Attagene CIS-FACTORIAL HepG2 Assay for human Interferon Regulatory Factor 1 (IRF1) binding to an Interferon-Stimulated Response Element (ISRE) (AID 2282948); settings: HepG2 ISRE cis-reporter (Attagene), mRNA transcription readout; actives raise or lower the signal
Summary of the method: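 Transfected HepG2 (multiple reporter transcription units, cis elements) dosed 24 h. RNA → oligo(dT) RT → PCR → 6-FAM primer extension → HpaI → CE. DMSO = negative control/baseline.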

[5] = ATG_M_32_CIS: Attagene CIS-FACTORIAL HepG2 Assay for M32 Transcription Factor (Internal Marker) (AID 2282949); settings: HepG2 Attagene cis-factorial M32 reporter, mRNA; actives raise or lower the signal;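 note: background control marker of the multiplexed CIS panel rather than a real target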
Summary of the method: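 Following 24 h chemical exposure of HepG2 cells transiently expressing cis-promoter reporter constructs, reporter transcript levels were determined by RT-PCR with fluorescent labelling and capillary electrophoresis, then fitted bidirectionally against DMSO.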

[6] = ATG_M_06_CIS: Attagene CIS-FACTORIAL HepG2 Assay for M06 Transcription Factor (Internal Marker) (AID 2282950); settings: HepG2 Attagene CIS-FACTORIAL M06 internal marker reporter; actives raise or lower the signal
Summary of the method: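 Measured 24 h post-dosing in transiently transfected HepG2 cells, this internal-marker endpoint reports reporter mRNA via RT-PCR with fluorescent primer extension and capillary electrophoresis. DMSO served as negative control and baseline for bidirectional fitting.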

[7] = biological target: Hypoxia-inducible factor 1-alpha (Homo sapiens) (UniProt Q16665); assay: ATG_HIF1a_CIS: Attagene CIS-FACTORIAL HepG2 Assay for human Hypoxia Inducible Factor 1 (HIF1A) (AID 2282951); settings: HepG2 Attagene cis-factorial HIF1a reporter transcription; actives raise or lower the signal
Summary of the method: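 Activity is fitted in both directions relative to DMSO. Reporter transcripts are read by RT-PCR, fluorescent primer extension and capillary electrophoresis after 24 h chemical treatment. The cells are HepG2 carrying transiently transfected cis-element-driven reporter units responding to endogenous factors.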

[8] = biological target: Hepatocyte nuclear factor 6 (Homo sapiens) (UniProt Q9UBC0); assay: ATG_HNF6_CIS: Attagene CIS-FACTORIAL HepG2 Assay for human Hepatocyte Nuclear Factor 6 (HNF6) (AID 2282952); settings: HepG2 Attagene cis-factorial HNF6 reporter transcription; actives raise or lower the signal
Summary of the method: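 HepG2 cells transiently transfected with cis-element-driven multiple reporter transcription units, dosed 24 h; reporter mRNA quantified by RT-PCR, FAM primer extension, HpaI digestion and capillary electrophoresis; bidirectional fit versus DMSO baseline.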

[9] = biological target: Heat shock factor protein 1 (Homo sapiens) (UniProt Q00613); assay: ATG_HSE_CIS: Attagene CIS-FACTORIAL HepG2 Assay for human Heat Shock Transcription Factor 1 (HSE) (AID 2282953); settings: HepG2 HSE cis-reporter, Attagene RNA transcription; actives raise or lower the signal
Summary of the method: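 Reporter mRNA induction in HepG2 is measured 24 h after dosing, using transiently transfected multiplexed cis-regulated reporter units. Signal comes from capillary electrophoresis of labelled RT-PCR products, with DMSO as negative control.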

[10] = ATG_MRE_CIS: Attagene CIS-FACTORIAL HepG2 Assay for human Metal Responsive Element (MRE) (AID 2282954); settings: HepG2 MRE cis-reporter transcription, Attagene multiplex; actives raise or lower the signal
Summary of the method: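 Fluorescent reporter fragments separated by capillary electrophoresis give mRNA induction for the MRE unit after 24 h treatment of transfected HepG2 cells. Endogenous transcription-factor activity is read; DMSO serves as negative control and baseline.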

Heat shock factor protein 1 (Homo sapiens), sequence (Q00613 whole entry, looked up): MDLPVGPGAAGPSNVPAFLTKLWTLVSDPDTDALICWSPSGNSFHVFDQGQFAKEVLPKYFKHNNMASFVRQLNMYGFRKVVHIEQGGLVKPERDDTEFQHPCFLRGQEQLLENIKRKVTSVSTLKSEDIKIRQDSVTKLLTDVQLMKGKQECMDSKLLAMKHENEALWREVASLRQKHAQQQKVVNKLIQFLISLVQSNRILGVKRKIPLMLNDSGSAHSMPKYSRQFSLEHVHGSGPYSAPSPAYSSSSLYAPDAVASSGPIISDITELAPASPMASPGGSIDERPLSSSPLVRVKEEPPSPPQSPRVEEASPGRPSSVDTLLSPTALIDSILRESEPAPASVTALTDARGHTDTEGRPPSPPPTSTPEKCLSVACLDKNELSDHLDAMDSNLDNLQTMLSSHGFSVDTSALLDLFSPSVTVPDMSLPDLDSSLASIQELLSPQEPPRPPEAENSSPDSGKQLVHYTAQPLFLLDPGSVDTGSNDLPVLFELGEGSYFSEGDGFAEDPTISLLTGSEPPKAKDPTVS
Hypoxia-inducible factor 1-alpha (Homo sapiens), sequence (Q16665 whole entry, looked up): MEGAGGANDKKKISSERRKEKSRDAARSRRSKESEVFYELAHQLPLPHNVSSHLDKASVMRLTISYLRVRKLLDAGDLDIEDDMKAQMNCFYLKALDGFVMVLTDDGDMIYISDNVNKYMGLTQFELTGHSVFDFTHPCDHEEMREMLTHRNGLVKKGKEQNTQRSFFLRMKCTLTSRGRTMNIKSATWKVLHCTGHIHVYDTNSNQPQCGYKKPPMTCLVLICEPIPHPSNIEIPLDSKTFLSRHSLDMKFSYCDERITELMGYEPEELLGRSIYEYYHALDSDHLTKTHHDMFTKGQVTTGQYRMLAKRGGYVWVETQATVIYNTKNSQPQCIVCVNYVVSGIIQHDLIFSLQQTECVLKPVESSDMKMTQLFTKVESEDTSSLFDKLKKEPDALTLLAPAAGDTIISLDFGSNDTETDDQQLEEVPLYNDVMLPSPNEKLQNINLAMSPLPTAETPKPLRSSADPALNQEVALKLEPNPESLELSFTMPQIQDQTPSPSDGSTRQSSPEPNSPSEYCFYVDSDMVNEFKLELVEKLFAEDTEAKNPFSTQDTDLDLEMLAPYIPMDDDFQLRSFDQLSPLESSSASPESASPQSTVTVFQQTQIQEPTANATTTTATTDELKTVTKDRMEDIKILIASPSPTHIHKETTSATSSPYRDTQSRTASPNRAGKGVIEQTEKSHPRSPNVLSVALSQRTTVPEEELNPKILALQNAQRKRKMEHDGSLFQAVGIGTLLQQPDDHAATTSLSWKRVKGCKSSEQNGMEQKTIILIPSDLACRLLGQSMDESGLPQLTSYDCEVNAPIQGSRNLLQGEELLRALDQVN
Hepatocyte nuclear factor 6 (Homo sapiens), sequence (Q9UBC0 whole entry, looked up): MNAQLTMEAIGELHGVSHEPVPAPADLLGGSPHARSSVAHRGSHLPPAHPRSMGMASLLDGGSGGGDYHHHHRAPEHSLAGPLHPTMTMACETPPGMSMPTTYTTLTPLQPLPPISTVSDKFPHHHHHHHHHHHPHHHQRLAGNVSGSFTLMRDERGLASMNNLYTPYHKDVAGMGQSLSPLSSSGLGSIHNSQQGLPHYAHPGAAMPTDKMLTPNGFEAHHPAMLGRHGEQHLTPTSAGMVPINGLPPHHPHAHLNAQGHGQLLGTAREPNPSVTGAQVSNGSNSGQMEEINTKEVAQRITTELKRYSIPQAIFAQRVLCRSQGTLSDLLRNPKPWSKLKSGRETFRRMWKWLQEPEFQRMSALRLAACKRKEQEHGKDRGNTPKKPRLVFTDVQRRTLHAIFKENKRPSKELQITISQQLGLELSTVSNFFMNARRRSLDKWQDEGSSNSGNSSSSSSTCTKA
Bile acid receptor (Homo sapiens), sequence (Q96RI1 whole entry, looked up): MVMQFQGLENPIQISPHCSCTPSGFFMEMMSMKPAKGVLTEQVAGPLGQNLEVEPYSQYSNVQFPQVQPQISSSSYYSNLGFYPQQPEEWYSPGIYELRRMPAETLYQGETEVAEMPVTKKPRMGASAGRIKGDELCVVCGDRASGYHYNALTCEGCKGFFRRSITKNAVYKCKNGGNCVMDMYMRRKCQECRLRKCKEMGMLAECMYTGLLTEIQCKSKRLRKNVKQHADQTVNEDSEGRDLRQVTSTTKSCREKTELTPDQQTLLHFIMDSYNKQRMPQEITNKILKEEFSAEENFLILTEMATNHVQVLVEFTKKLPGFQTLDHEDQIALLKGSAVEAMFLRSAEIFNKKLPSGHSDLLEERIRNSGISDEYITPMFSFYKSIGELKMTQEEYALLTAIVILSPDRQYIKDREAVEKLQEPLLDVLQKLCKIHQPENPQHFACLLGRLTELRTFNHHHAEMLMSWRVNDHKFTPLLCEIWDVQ

Structure (SMILES): Cc1c[nH]c(=O)[nH]c1=O
- outcome [1]: inactive
- outcome [2]: inactive
- outcome [3]: inactive
- outcome [4]: inactive
- outcome [5]: inactive
- outcome [6]: inactive
- outcome [7]: inactive
- outcome [8]: inactive
- outcome [9]: inactive
- outcome [10]: inactive

Structure (SMILES): O=C1CCCN1C1CCCCC1
- outcome [1]: inactive
- outcome [2]: inactive
- outcome [3]: inactive
- outcome [4]: inactive
- outcome [5]: inactive
- outcome [6]: inactive
- outcome [7]: inactive
- outcome [8]: inactive
- outcome [9]: inactive
- outcome [10]: inactive

Structure (SMILES): CCC1COC(=O)O1 (stereo unspecified)
- outcome [1]: inactive
- outcome [2]: inactive
- outcome [3]: inactive
- outcome [4]: inactive
- outcome [5]: inactive
- outcome [6]: inactive
- outcome [7]: inactive
- outcome [8]: inactive
- outcome [9]: inactive
- outcome [10]: inactive

Structure (SMILES): COC(=O)CC(C)CCC=C(C)C (stereo unspecified)
- outcome [1]: inactive
- outcome [2]: inactive
- outcome [3]: inactive
- outcome [4]: inactive
- outcome [5]: inactive
- outcome [6]: inactive
- outcome [7]: inactive
- outcome [8]: inactive
- outcome [9]: inactive
- outcome [10]: inactive

Structure (SMILES): CCC(C)c1ccccc1 (stereo unspecified)
- outcome [1]: inactive
- outcome [2]: inactive
- outcome [3]: inactive
- outcome [4]: inactive
- outcome [5]: inactive
- outcome [6]: inactive
- outcome [7]: inactive
- outcome [9]: inactive
- outcome [10]: inactive

Structure (SMILES): CC(C)=CCl
- outcome [1]: inactive
- outcome [2]: inactive
- outcome [3]: inactive
- outcome [4]: inactive
- outcome [5]: inactive
- outcome [6]: inactive
- outcome [7]: inactive
- outcome [8]: inactive
- outcome [9]: inactive
- outcome [10]: inactive

Structure (SMILES): c1ccc(-c2nc3ccccc3[nH]2)cc1
- outcome [1]: inactive
- outcome [2]: inactive
- outcome [3]: inactive
- outcome [4]: inactive
- outcome [5]: inactive
- outcome [6]: inactive
- outcome [7]: inactive
- outcome [8]: inactive
- outcome [9]: inactive
- outcome [10]: inactive

Structure (SMILES): CC12CCC(CC1)C(C)(C)O2
- outcome [1]: inactive
- outcome [2]: inactive
- outcome [3]: inactive
- outcome [4]: inactive
- outcome [5]: inactive
- outcome [6]: inactive
- outcome [7]: inactive
- outcome [8]: inactive
- outcome [9]: inactive
- outcome [10]: inactive

Structure (SMILES): CN(C)c1ccc2nc3ccc(=[N+](C)C)cc-3sc2c1
- outcome [1]: inactive
- outcome [2]: inactive
- outcome [3]: inactive
- AC50 [4]: 41.6 µM (active)
- outcome [5]: inactive
- outcome [6]: inactive
- AC50 [7]: 0.766 µM (active)
- outcome [9]: inactive
- outcome [10]: inactive

Structure (SMILES): O=C(O)/C=C/c1ccccc1
- outcome [1]: inactive
- outcome [2]: inactive
- outcome [3]: inactive
- outcome [4]: inactive
- outcome [5]: inactive
- outcome [6]: inactive
- outcome [7]: inactive
- outcome [8]: inactive
- outcome [10]: inactive

Structure (SMILES): CCCCCCCCCCCC(C)=O
- AC50 [1]: 166 µM (active)
- outcome [2]: inactive
- outcome [3]: inactive
- outcome [4]: inactive
- outcome [5]: inactive
- outcome [6]: inactive
- outcome [7]: inactive
- AC50 [8]: 123 µM (active)
- outcome [9]: inactive
- AC50 [10]: 179 µM (active)

Structure (SMILES): [Cl][Eu]([Cl])[Cl]
- outcome [1]: inactive
- outcome [2]: inactive
- outcome [3]: inactive
- outcome [4]: inactive
- outcome [5]: inactive
- outcome [6]: inactive
- outcome [7]: inactive
- outcome [8]: inactive
- outcome [9]: inactive
- outcome [10]: inactive

Structure (SMILES): O=C(O)C(F)(F)C(F)(F)C(F)(F)C(F)(F)C(=O)O
- outcome [1]: inactive
- outcome [2]: inactive
- outcome [3]: inactive
- outcome [4]: inactive
- outcome [5]: inactive
- outcome [6]: inactive
- outcome [8]: inactive
- outcome [9]: inactive
- outcome [10]: inactive
